ERK EGF inh = qHTS Assay for Inhibitors of the ERK Signaling Pathway using a Homogeneous Screening Assay; Stimulation with EGF. HEK293-V1b, EGF-stimulated phospho-ERK AlphaScreen. Potency, µM (series often up to 11.5 µM), inactives show top-dose activity change, negative = inhibition, actives largely listed as inhibitors. 130,000 compounds, 0.41% hits;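 note: potency is the fitted concentration of half-maximal effect; plate controls were stimulated vehicle wells for no effect and unstimulated vehicle basal for full effect; nearly all actives have a fitted effect of over 55% in size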
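Readout: AlphaScreen signal for phosphorylated ERK in lysed HEK293 cells stably expressing V1b. Stimulus 25 nM EGF, 5 min, following 30 min compound exposure. Data scaled to DMSO basal and full EGF activation.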
pERK EGF inh = Confirmation Concentration-Response Assay for Inhibitors of the ERK Signaling Pathway using a Homogeneous Screening Assay; Stimulation with EGF; AID 1725, 2009; shares compounds with ERK EGF inh; 60 compounds, 60% hits; HEK293 EGF-stimulated ERK phosphorylation, AlphaScreen; Potency, µM (highest dose often 57.5 µM), for inactives: top-dose activity change, negative = inhibition, most hits filed as inhibitors
c-Raf inh = Assay for Inhibitors of the ERK Signaling Pathway using a Homogeneous Screening Assay: c-Raf Inhibition | 70 tested, under 10 active | shares compounds with ERK EGF inh | c-Raf kinase inhibition, homogeneous biochemical assay | activity change, negative = inhibition, % at 76.9 µM
MEK inh = Assay for Inhibitors of the ERK Signaling Pathway using a Homogeneous Screening Assay: MEK Inhibition; shares compounds with ERK EGF inh; homogeneous MEK kinase activity assay, ERK pathway; Potency, µM (doses to about 76.9 µM), for the others: at the highest dose activity change, negative = inhibition, actives largely listed as inhibitors; 70 tested, under 10 active; AID 1732, 2009
* marks the source's active call; other numbers are inactive results; ? = inconclusive; nt = no result shown; ! = a repeat was not active; [ ] = another dose, or the depositor's remark. The sample as a whole holds a higher share of hits than the screen did. Calls come from the whole dose curve; as a rule, active = well fitted curve in the direction sought with a large enough effect; inconclusive = small, poorly fitted or top-dose-only effect, or another doubt; inactive = no such curve, though single readings can be large; an effect the other way counts as inactive or inconclusive.

SMILES	ERK EGF inh	pERK EGF inh	c-Raf inh	MEK inh
O=c1[nH]c2ccccc2o1	-23%	nt	nt	nt
O=C1NC(=O)C(=Cc2ccccc2Oc2ccc(F)cc2)C(=O)N1	4µM*	2%	-8	?
CC1=CC(=O)c2c(O)cccc2C1=O	5.6µM*!	7.1µM*	?	?
CC1/C=C/C=C/CC/C=C/C=C/C=C/C=C/C(OC2OC(C)C(O)C(N)C2O)CC2O[C@](O)(CC(O)C(O)CCC(O)CC(O)CC(O)CC(=O)OC(C)C(C)C1O)CC(O)C2C(=O)O (stereo partly specified)	9%	nt	nt	nt
Cc1onc(-c2c(Cl)cccc2Cl)c1/C(N)=N/OC(=O)N(C)C	-5%[57.5 µM]	nt	nt	nt
CC(C)c1cccc(C(C)C)c1O	9%	nt	nt	nt
CCOc1ccc(Cl)cc1CNCCc1ccccc1F	-11%[57.5 µM]	nt	nt	nt
CC(=O)OC1C2CCC1C(N1CCCC1)CC2 (stereo unspecified)	18%[57.5 µM]	nt	nt	nt
